# Measurements published in PubChem BioAssay (NCI).
# Compounds without any hit were thinned out: in the full panel of roughly 83,000, 20% have a hit.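 Treatment: one concentration, 48 hours, 96-well format. Scoring: percent growth, with anything below 10 considered active.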 Unmarked numbers belong to inactive results. The source made the active and inactive calls.
# System: HL-60(TB) leukemia
# Experiment: NCI-60 one-dose screen, 48 h (100 = growth as untreated, 0 = no growth, -100 = all killed)
# Details: 10 µM unless noted
row,SMILES,growth
1,CCC(C)C(N)C(=O)NNc1n[nH]c(=S)n1N (stereo not given),100%
2,N#Cc1c(-c2cccc([N+](=O)[O-])c2)cc(-c2ccc(Nc3nc(Nc4ccc(F)cc4)nc(Nc4ccc(F)cc4)n3)cc2)nc1N,28.1%
3,O=C(CN1C=NC2C(N3CCOCC3)=NC=NC21)c1cccc2ccccc12 (stereo not given),103%
4,CCCCN(CCCC)Cc1c(C)[nH]c2cc(OC)ccc2c1=O,94.1%
5,COc1ccc(-c2cc3c(C)nc(N)nc3n(C3CCC(OCCO)CC3)c2=O)cn1 (stereo not given),28.4%
6,COc1cc2c(-c3nc4cc(Cl)c(F)cc4s3)cc(=O)oc2c(C)c1OC,-56.2% (active)
7,O=C(N/N=C/c1ccc(Cl)cc1)c1ccccc1Nc1cccc(C(F)(F)F)c1,84.7%
8,COc1ccc(/C=C/c2c(C(=O)/C=C/c3ccc(F)cc3)c(C)nc3ccccc23)cc1,24.2%
9,Brc1cccc(-c2cc(-c3ccc4c(c3)OCCO4)[nH]n2)c1,12.3% [25 µM]
10,O=C(Nc1ccccc1O)c1ccc(CNC(=O)c2ccsc2Nc2ccnc(C(F)(F)F)c2)cc1,7.44% (active)
11,O=C(CN1CCN(c2cc3c(cc2F)c(=O)c(C(=O)O)cn3C2CC2)CC1)Nc1cc(=O)[nH]c(=O)[nH]1,103%
12,C=C(C)[C@@H]1CC[C@]2(C(=O)N3CCN(C)CC3)CC[C@]3(C)[C@H](CC[C@@H]4[C@@]5(C)C/C(=C/c6ccncc6)[C@H](O)C(C)(C)[C@@H]5CC[C@]43C)[C@@H]12,-25.2% [100 µM] (active)
13,CC(=O)/C(=C\c1ccc(Cl)cc1)c1ccccc1,-16.2% (active)
14,COc1ccc2c(c1)N(CCO)C1=C(C(=O)OC1)C2c1cccc(F)c1 (stereo not given),-22.7% (active)
15,COc1ccc(/C=C/C(=O)c2ccc(O)c(CN3CCN(c4cc5c(cc4F)c(=O)c(C(=O)O)cn5C4CC4)CC3)c2)cc1,0.375% (active)
16,CCN(C(=O)Nc1cccc2ccccc12)c1ccccc1,102%
17,COc1ccc2nc(-c3ccc(OC)c(OC)c3)cc(-c3nnc(SCC(=O)Nc4ccc(C(C)=O)cc4)o3)c2c1,77.7%
18,COC(=O)c1c(C)nc(C)c2c1C(=O)C=C(NCc1ccccc1)C2=O,81.8%
19,Cc1cc(NC(=O)c2cnc(N3CCN(CCOCCOCCOCCOCCC(=O)N[C@H](C(=O)N4C[C@H](O)C[C@H]4C(=O)N[C@@H](C)c4ccc(-c5scnc5C)cc4)C(C)(C)C)CC3)cn2)c2ncccc2c1,-21.1% (active)
20,CCSc1nc2ccccc2o1,97.5%

row,SMILES,growth
1,S=c1n(CNc2ccc(Cl)nn2)nc(-c2cc(Cl)cc(Cl)c2Cl)n1/N=C/c1ccc(Cl)cc1,3.47% (active)
2,COc1ccc(/C(C#N)=C/c2cccc(OC)c2OC)cc1,76.7%
3,COC1=C(C)C(=O)c2c(c(CCCl)c3n2CCC3OC(C)=O)C1=O (stereo not given),34.2%
4,CSCCC1NC(=O)C(C(C)=Nc2ccccc2)=C1O (stereo not given),117%
5,CC/C(=C(/c1ccc(O)cc1)c1ccc(OCCN2CCCCCC2)cc1)c1ccc(Cl)cc1,53.9%
6,CC/C=C\C/C=C\C[C@H]1C/C=C2/C(=O)C=C[C@@H]2C/C=C\CCC(=O)O1,1.1% (active)
7,O=[N+]([O-])c1ccc(-c2ncc(-c3ccc(Br)cc3)o2)cc1,76.6%
8,COc1ccc(Nc2nc(SC)nc(-c3cccc([N+](=O)[O-])c3)c2C#N)cc1,112%
9,CCSC1=CC(=O)c2ccccc2C1=O,50.9%
10,Fc1ccc(Nc2ncnc3ccc(-c4cnc5[nH]ccc5c4)cc23)cc1Cl,-22.3% (active)
11,CN1CCOCCOCCOc2ccccc2NC(=O)c2nc(cnc2N)-c2ccc(cc2)S1(=O)=O,-22.2% (active)
12,C=C1C(=O)O[C@H]2[C@H]1CC/C(C(=O)NCCCCCNC(=O)/C1=C/CC[C@@]3(C)O[C@H]3[C@H]3OC(=O)C(=C)[C@@H]3CC1)=C\CC[C@@]1(C)O[C@@H]21,89.4%
13,CC(=O)O[C@]1(C)C[C@H](O)[C@]2(O)C=CO[C@H](O[C@@H]3O[C@H](CO)[C@@H](O)[C@H](O)[C@H]3O)[C@@H]21,92.5%
14,CCCCC[C@H]1CC=C2C(=O)C(Cl)=C[C@@H]2CC=CCCCC(=O)O[C@@H](CCCCC)CC=C2C(=O)C(Cl)=C[C@@H]2CC=CCCCC(=O)O[C@@H](CCCCC)CC=C2C(=O)C(Cl)=C[C@@H]2CC=CCCCC(=O)O1,8.31% [8 µM] (active)
15,O/N=C/c1cccs1,95.3%
16,O=C(CCN1CCCC1)Nc1ccc2c(NCCCCc3ccccc3)c3ccccc3nc2c1,-62.3% (active)
17,O/N=C/c1ccncc1,110%
18,Clc1ccc(N2N=C(c3cccc(Nc4ccncc4)c3)CC2c2ccc3c(c2)OCO3)cc1 (stereo not given),22.5%
19,COc1cc(C(=O)c2cnc(-c3ccc4cc[nH]c4c3)[nH]2)cc(OC)c1OC,-1.01% (active)
20,COc1cccc(/C=C2\Oc3cc(OCCCN4CCCC4)ccc3C2=O)c1,81%
